Laboratory results reported in the supplement of paper PMC13380429.

System: Vero E6 infected with SARS-CoV-2
Test: inhibition of SARS-CoV-2 cytopathic effect; higher = more antiviral protection, active = above 15
Details: 48 h

Measured: inhibition of SARS-CoV-2 cytopathic effect

Cc1ccc(C23CNCC2C3)cc1 (stereo not given) [bicifadine]
inactive: 1 nM 0.67% | 8.33 nM -0.49% | 100 nM 0.91% | 833.33 nM -1.53% | 10000 nM -0.3%

CCNC(=O)/C=C/c1cccc(Br)c1 [cinromide]
inactive: 1 nM 0.47% | 8.33 nM 1.25% | 100 nM 0.09% | 833.33 nM 2.1% | 10000 nM 1.33%

COc1cc(-n2cnc3cc(-c4ccc(Cl)cc4)sc3c2=O)ccc1OCCN1CCCC1
active: 10000 nM 49.9%
inactive: 1 nM -1.24% | 8.33 nM 0.96% | 100 nM 0.81% | 833.33 nM -2.38%

CC(C)(C)c1ccc(/C=C/C(=O)Nc2ccc3c(c2)OCCO3)cc1
inactive: 1 nM -2.25% | 8.33 nM 0.94% | 100 nM 1.24% | 833.33 nM -0.32% | 10000 nM -0.3%

CC(=O)NC[C@H]1CN(c2ccc(-c3ccc(CNCc4cnn[nH]4)cc3)c(F)c2)C(=O)O1 [radezolid]
inactive: 1 nM -1.38% | 8.33 nM 0.58% | 100 nM 2.16% | 833.33 nM -0.64% | 10000 nM 2.43%

CCCCC(=O)O[C@H]1CC[C@H]2[C@@H]3CCc4cc(O)ccc4[C@H]3CC[C@]12C
inactive: 1 nM -0.93% | 8.33 nM 0.74% | 100 nM -1.48% | 833.33 nM -1.92% | 10000 nM -0.83%

O=C(Nc1ccncc1)c1cc([N+](=O)[O-])ccc1Cl
inactive: 1 nM -0.14% | 8.33 nM 1.74% | 100 nM -1.69% | 833.33 nM -1.5% | 10000 nM 14.7%

COC[C@H]1OC(=O)c2coc3c2[C@@]1(C)C1=C(C3=O)[C@@H]2CCC(=O)[C@@]2(C)C[C@H]1OC(C)=O [wortmannin]
inactive: 1 nM -3.55% | 8.33 nM -1.71% | 100 nM -2.28% | 833.33 nM -4.43% | 10000 nM -2.83%

O=C1c2c(O)cccc2C([C@@H]2O[C@H](CO)[C@@H](O)[C@H](O)[C@H]2O)c2cc(CO)cc(O)c21 (stereo not given in full) [aloin]
inactive: 1 nM -0.62% | 8.33 nM 0.1% | 100 nM -0.43% | 833.33 nM 1.27% | 10000 nM 1.29%

COC(=O)C1=C(C)NC(C)=C([N+](=O)[O-])[C@@H]1c1ccccc1C(F)(F)F (racemic)
inactive: 1 nM 2% | 8.33 nM -0.15% | 100 nM -1.34% | 833.33 nM 2.63% | 10000 nM 4.88%

CCC(NC(C)C)C(O)c1ccc(O)c(O)c1 (stereo not given) [isoetharine]
inactive: 1 nM -0.44% | 8.33 nM 0.06% | 100 nM -2.12% | 833.33 nM -0.61% | 10000 nM 1.5%

CCOc1ccc(-n2c([C@@H](C)N(Cc3cccnc3)C(=O)Cc3ccc(OC(F)(F)F)cc3)nc3ncccc3c2=O)cc1 (racemic)
inactive: 1 nM 0.51% | 8.33 nM 2.23% | 100 nM 0.96% | 833.33 nM 1.88% | 10000 nM -1.62%

CC(=O)NCCc1c(Cc2ccccc2)[nH]c2ccccc12 [luzindole]
inactive: 1 nM 5.27% | 8.33 nM 4.35% | 100 nM 1.82% | 833.33 nM 3.18% | 10000 nM 3.21%

CN(C)CC[C@@]1(c2ccc(Cl)cc2)Cc2ccccc2C(=O)O1 (racemic)
inactive: 1 nM -1.76% | 8.33 nM -2.36% | 100 nM -1.71% | 833.33 nM -2.86% | 10000 nM -3.54%

Clc1ccc(C(c2ccc(Cl)cc2)C(Cl)(Cl)Cl)cc1
inactive: 1 nM 1.71% | 8.33 nM 4.86% | 100 nM 0.57% | 833.33 nM -1.73% | 10000 nM -1.33%

Cc1c(F)cccc1NC(=O)Nc1ccc(Cl)c(S(=O)(=O)[C@H]2CCCNC2)c1O [danirixin]
inactive: 1 nM -0.94% | 8.33 nM -0.94% | 100 nM -0.32% | 833.33 nM -0.62% | 10000 nM 2.67%

COc1cc2c(cc1OC(C)C)[C@H](c1ccc(Cl)cc1)N(c1ccc(N(C)C[C@H]3CC[C@H](N4CCN(C)C(=O)C4)CC3)cc1)C(=O)C2
inactive: 1 nM -0.21% | 8.33 nM 1.25% | 100 nM 2.45% | 833.33 nM 2.4% | 10000 nM 2.39%

O=C(N[C@@H](Cc1c[nH]c2ccccc12)C(=O)O)c1ccc(Cl)cc1 [benzotript]
inactive: 1 nM 1.07% | 8.33 nM 1.9% | 100 nM 2.83% | 833.33 nM 2.01% | 10000 nM 3.35%
